Laboratory results as given in PubChem BioAssay (NCI).
About 83,000 compounds went through this panel and 20% of them were active in at least one assay; those are over-represented in the sample as a whole.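 In brief: 96-well plates, 48 h treatment, single concentration, percent growth endpoint.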 Values without a mark were called inactive. Calls of active or inactive are those of the source. The calls were made as follows: active = growth percent below 10; inactive = the rest.

Legend:
Assay in all cases: NCI-60 one-dose screen, 48 h (100 = growth as untreated, 0 = no growth, -100 = all killed)
Conditions in all cases: 10 µM unless noted
NCI/ADR-RES ovarian = system: NCI/ADR-RES ovarian
T-47D breast = system: T-47D breast
BT-549 breast = system: BT-549 breast
MDA-MB-435 melanoma = system: MDA-MB-435 melanoma
SW-620 colon = system: SW-620 colon
MCF7 breast = system: MCF7 breast
HCT-116 colon = system: HCT-116 colon
HCC-2998 colon = system: HCC-2998 colon
KM12 colon = system: KM12 colon

Compound | growth (NCI/ADR-RES ovarian) | growth (T-47D breast) | growth (BT-549 breast) | growth (MDA-MB-435 melanoma) | growth (SW-620 colon) | growth (MCF7 breast) | growth (HCT-116 colon) | growth (HCC-2998 colon) | growth (KM12 colon)
C[C@]12CC[C@H]3[C@@H](CC4SC(N)=NC45C/C(=N/NC(N)=O)CC[C@]35C)[C@@H]1CCC2=O (some centres not stated) | -5.32% (active) | -21% (active) | 107% | -58.8% (active) | -59.2% (active) | -55.6% (active) | 6.35% (active) | 63.9% | 20.5%
COC(=O)[C@@H](C)C[C@H](Cc1ccccc1)NC(=O)c1nc([C@@H](C[C@H](C(C)C)N(C)C(=O)[C@@H](NC(=O)[C@H]2CCCCN2C)C(C)C)OC(C)=O)sc1C | 16.5% | 66.1% | -23.4% (active) | -31.5% (active) | 20.1% | 12.3% | 2.54% (active) | 13.8% | 8.06% (active)
Clc1cccc(Cl)c1Cl | 105% | 85.8% | 102% | 105% | 105% | 93.5% | 98.9% | 99.8% | 100%
COC(=O)[C@H](Cc1c[nH]c2ccccc12)NC(=O)[C@@H](OC)[C@@H]1Cc2cc3cc(OC4CC(OC5CC(O)C(O)C(C)O5)C(O)C(C)O4)c(C)c(O)c3c(O)c2C(=O)[C@H]1OC1CC(OC2CC(OC3CC(C)(O)C(O)C(C)O3)C(O)C(C)O2)C(O)C(C)O1 (some centres not stated) | 76.7% | 8.07% (active) | -53.4% (active) | -71.9% (active) | 6.98% (active) | 5.98% (active) | 3.71% (active) | -46.8% (active) | 0.363% (active)
CN(C)C1C(=O)C(C(N)=O)=C(O)C2(O)C(=O)C3=C(O)c4c(O)cccc4C(C)(O)C3CC12.[Cl][Sb]([Cl])[Cl] (configuration not stated) | 56.9% | 60.3% | 15.5% | 24.1% | 34.7% | 57.6% | 11.9% | 39.6% | 45.9%
Cn1cc(-c2csc(-c3cn(CCCCN4CCCCC4)c4ccccc34)n2)c2cccnc21 | -17.4% (active) | 88.4% | 69.2% | -79.6% (active) | -65.2% (active) | -65.9% (active) | -90.4% (active) | 87.2% | 0.281% (active)
CC(=O)Nc1ccc(NC(=O)c2ccc([As](O)O)cc2)cc1 | 101% | 48.3% | 113% | 99.8% | 87.9% | 85% | 101% | 112% | 124%
CCC1CN1CCCCN1CC1CC (configuration not stated) | 103% | 92.1% | 103% | 93.7% | 105% | 99.8% | 98.7% | 100% | 106%
CCC1(C(C)C)C(=O)NC(=S)NC1=O | 115% | 106% | 113% | 101% | 97% | 105% | 106% | 117% | 100%
Cn1cc(-c2csc(-c3cn(CCN4CCOCC4)c4ccc(F)cc34)n2)c2cccnc21 | 5.84% (active) | -17.7% (active) | 10.8% | 32.2% | 44.9% | 8.93% (active) | 36.9% | 86.7% | 22.3%
CC[CH2][Sn]([Cl])([Cl])[CH2]CC | 106% | -3.16% (active) | 60.7% | 79.8% | 36.9% | 50.4% | 79.9% | 87.7% | 101%
CCC[CH2][Sn]([CH2]CCC)([CH2]CCC)[O]c1ccc(Cl)cc1Cl | -84.6% (active) | -84% (active) | -81.7% (active) | -60.7% (active) | -92.9% (active) | -93% (active) | -79.9% (active) | -95.4% (active) | -94.2% (active)
CNC12C3C4C1C1C2C3C41C(=O)N[C@H](C(=O)N(C)[C@H](C[C@@H](OC(C)=O)c1nc(C(=O)N[C@@H](Cc2ccccc2)C[C@H](C)C(=O)OC)cs1)C(C)C)C1CC1 (some centres not stated) | 62% | 50.9% | -34.7% (active) | -18.5% (active) | 53.1% | 15.7% | 2.93% (active) | -60.8% (active) | -9.24% (active)
CC1=C(CNO)C2=C(C)C3(CC3)[C@@](C)(O)C(=O)C2=C1 | 29.7% | -3.61% (active) | -13% (active) | 92.1% | 65.7% | 10.6% | 2.04% (active) | -33.4% (active) | 70%
C=CC1=C[C@@H]2[C@@H]3O[C@]4(CC[C@H](O4)[C@@H](C)C[C@@H](O)C3=O)C[C@H](O)C3=NCC[C@@]32CC1 | -15.3% (active) | -14.6% (active) | -31.9% (active) | -92.9% (active) | -11.3% (active) | -11.8% (active) | -22.8% (active) | -81.2% (active) | -33.4% (active)
CCOC(=O)[C@@H](C)C[C@H](Cc1ccccc1)NC(=O)c1csc([C@@H](C[C@H](C(C)C)N(C)C(=O)[C@@H](NC(=O)[C@H]2CCCCN2C)C(C)(C)CC)OC(C)=O)n1 | 14.7% | 70.7% | -40.2% (active) | -60.8% (active) | 21.9% | 24.2% | 0% (active) | 11.9% | 1.89% (active)
C[C@]12CCc3sc(-c4cccc(F)c4)nc3C1=CC[C@@H]1[C@@H]2CC[C@]2(C)C(=O)CC[C@@H]12 | 68.3% | 3.07% (active) | 23.2% | 49.2% | 3.81% (active) | 10.8% | 0.513% (active) | 79.5% | 46.5%
C=CC[PH+](c1ccccc1)c1ccccc1.C=CC[PH+](c1ccccc1)c1ccccc1.[Cl][Pt][Cl] | 97% | 0.0943% (active) | 78% | 64.9% | 2.38% (active) | 31.9% | 3.92% (active) | 94.9% | 77.8%
O=C1CC2(CC3(Cl)C(Cl)=C(Cl)C2(Cl)C3(Cl)Cl)C(=O)O1 (configuration not stated) | 101% | 99.6% | 107% | 103% | 113% | 99.4% | 91.1% | 102% | 106%
N#C[Se]CCN1C(=O)c2ccccc2C1=O | 9.97% (active) | 49.9% | 34.3% | 20.8% | 23.9% | 25.4% | 9.26% (active) | 53.1% | 43%
COc1ccc(/C=C\c2cc(OC)c(OC)c(OC)c2)cc1NC(=O)/C=C/c1cc(OC)c(OC)c(OC)c1 | 8.42% (active) | 30% | 44% | -53.2% (active) | 47.6% | 25.2% | 44.6% | 91.2% | 28.6%
CC[C@H](C)[C@H](NC(=O)[C@H]1CCCCN1C)C(=O)N(C)[C@H](CC(=O)c1nc(C(=O)N[C@@H](Cc2ccccc2)C[C@H](C)C(=O)O)cs1)C(C)C | 113% | 64.8% | 63% | 15.5% | 50.2% | 23.1% | 77.3% | 87.9% | 65.1%
COC(=O)C12CC(NC(=O)c3csc([C@@H](C[C@H](C(C)C)N(C)C(=O)[C@@H](NC(=O)[C@H]4CCCCN4C)C(C)C)OC(C)=O)n3)(C1)C2 | -4.67% (active) | 75.2% | -25.8% (active) | -43.7% (active) | 27.4% | 15.4% | 4.37% (active) | 10.4% | 11.1%
Cc1cc(C)cc(Nc2nc3c(s2)CC[C@@]2(C)C3=CC[C@@H]3[C@@H]2CC[C@]2(C)C(=O)CC[C@@H]32)c1 | 74.5% | 28.9% | 47.2% | 72.8% | 37.8% | 16.9% | 6.21% (active) | 94.2% | 55.5%
CC[C@H](C)[C@H](NC(=O)C12C3C4C1C1C2C3C41NC)C(=O)N(C)[C@H](C[C@@H](OC(C)=O)c1nc(C(=O)N[C@@H](Cc2ccccc2)C[C@H](C)C(=O)OC)cs1)C(C)C (some centres not stated) | 72.6% | 40.5% | 2.04% (active) | -27.9% (active) | 21.6% | 17.2% | 4% (active) | 15.9% | 15%
C=COC(=O)CCN1CC1 | 111% | 106% | 110% | 105% | 106% | 101% | 103% | 110% | 107%
CC(=O)[O][Hg][c]1c(N)c(C)cc(C)c1F | 74.6% | -20% (active) | -14% (active) | -60.5% (active) | -19.5% (active) | -5.09% (active) | 25.7% | 93.7% | 81.4%
COc1cc(C=Nc2cccc(C(=O)O)c2)ccc1N(CCCl)CCCl | 103% | 96.3% | 103% | 91.5% | 90.4% | 95.2% | 104% | 74.4% | 57.3%
